Here are results for 8 compounds from PubChem BioAssay.

The nature of experiment [1]: inhibitors of TNFa-induced NFkB p65 translocation, primary screen, imaging, HUVEC, MLSMR starter and 10KST1 sets (AID 438;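 active = inhibition above 20% together with a positive visual image hit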;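 note: compound added about 3h40 before a 20 min TNFalpha stimulation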;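 for inhibition: signal is the nuclear over cytoplasmic p65 intensity ratio per well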). The following applies: HUVEC TNFa-induced p65 nuclear translocation; cell count: measured here: nuclei count (cytotoxicity indicator), at 2.08 µM; inhibition: at 2 µM, stronger effect = higher value, 0% TNFa-plus-vehicle, 100% no-TNFa wells.
Experiment [2] can be described thus: inhibitors of mutant huntingtin aggregation, primary screen, imaging, exon1htt(103Q)mCFP cells, high-content imaging (AID 483;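 active = visual image review flags a hit and inhibition of aggregation exceeds 20%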;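 note: compound exposure lasted 3 days before fixation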;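 for nuclei count: percent of the per-plate median nuclei count of sample wells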). The following applies: exon1htt(103Q)mCFP cell line, aggregate imaging, at 2 µM; inhibition of aggregation: stronger effect = higher value; nuclei count: measured here: cell count, toxicity.
Experiment [3] can be described thus: inhibitors of E-selectin induction by TNFa, primary screen, imaging, HUVEC, immunofluorescence, MLSMR starter and 10KST1 sets (AID 487;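 active = visually confirmed hit in the image check and inhibition above 20%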;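 for inhibition: signal is fraction of cell area covered by stained E-selectin grains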;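 for nuclei count: 100% = median nuclei count of all wells on the same plate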). The following applies: HUVEC TNFalpha-induced E-selectin immunofluorescence imaging, at 2 µM; inhibition: stronger effect = higher value; nuclei count: measured here: cell number, toxicity.
In experiment [4] the target is Voltage-gated potassium channel subunit beta-2 (Rattus norvegicus) (UniProt P62483). Description: KvBeta enzyme negative modulators, primary screen, biochemical, NADPH fluorescence (AID 622;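 active = fluorescence slope higher than the sample average by over 3 SD, cut at about -0.22 in these data, passing the limit was not always enough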;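 note: slope of raw intensity against log time taken from 70 to 1610 s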). The following applies: recombinant KvBeta, 4-cyanobenzaldehyde reduction, at 10 µM, stronger effect = higher value.
Experiment [5] shares this target. Description: KvBeta positive modulators, primary screen, biochemical, NADPH fluorescence (AID 623;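 active = NADPH fluorescence slope more negative than the mean of all samples by about 3 SD, 99.7% confidence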;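 note: fluorescence intensity change per second fitted from 20 to 320 s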). The following applies: Recombinant KvBeta, NADPH fluorescence decrease slope, 10 min; at 10 µM; stronger effect = lower value.
Experiment [6] deals with Alpha-2C adrenergic receptor (Homo sapiens) (UniProt P18825). The experiment in a line: modulators of alpha2C/GIRK thallium flux, primary screen, cell-based, HEK293 alpha2C/GIRK1/2 (AID 624;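 active = fluorescence slope after compound addition differing from the mean of all screened samples at 99.7% confidence, in either direction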;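 note: slope of fluorescence ratio to pre-addition baseline per second over 15 to 24 s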). The following applies: thallium flux BTC fluorescence, at 10 µM, actives lie on both sides.
The nature of experiment [7]: inhibitors of Sendai virus-induced IRF3 signaling, primary screen, TLR/RLR signaling modifier project, cell-based, Sendai virus stimulus, luciferase, 10K MLSCN set (AID 602276;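 active = inhibition at or above 50% at 10 µM; inactive = inhibition below 50%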;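 note: firefly luciferase from ISG56 promoter only with Renilla not read in this screen; 0% = Sendai virus plus DMSO and 100% = medium plus DMSO without virus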). The following applies: HEK293 RL24 IRF3 luciferase reporter, at 10 µM, stronger effect = higher value. (In general: Reporter assays use an easily measured gene product as a stand-in for the process of interest.)

Experiment [8] can be described thus: inhibitors of poly I:C-induced TLR3 signaling, primary screen, cell-based, poly I:C stimulus, luciferase, 10K MLSCN set (AID 602277). The following applies: HEK293-TLR3 RL24 IRF3 luciferase reporter, at 10 µM, stronger effect = higher value.

Active and inactive are the calls of the source.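 Rule for the calls, unless noted: active = inhibition of the reporter signal at or above 50%; inactive = inhibition below 50%.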

Chain of Alpha-2C adrenergic receptor (Homo sapiens) (P18825 whole entry, looked up): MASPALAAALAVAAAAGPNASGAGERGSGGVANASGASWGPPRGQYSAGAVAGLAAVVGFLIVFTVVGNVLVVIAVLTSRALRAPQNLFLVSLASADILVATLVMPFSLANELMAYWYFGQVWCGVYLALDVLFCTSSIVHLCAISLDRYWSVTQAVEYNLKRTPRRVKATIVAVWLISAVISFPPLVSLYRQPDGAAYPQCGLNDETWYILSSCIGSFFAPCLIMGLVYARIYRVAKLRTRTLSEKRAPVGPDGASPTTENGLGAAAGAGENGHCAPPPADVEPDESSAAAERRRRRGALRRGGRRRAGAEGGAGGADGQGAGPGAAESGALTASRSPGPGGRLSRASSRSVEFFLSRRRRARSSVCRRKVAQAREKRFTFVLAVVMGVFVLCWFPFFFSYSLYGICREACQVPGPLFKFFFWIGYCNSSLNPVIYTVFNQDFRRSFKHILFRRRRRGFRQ
Chain of Voltage-gated potassium channel subunit beta-2 (Rattus norvegicus) (P62483 whole entry, looked up): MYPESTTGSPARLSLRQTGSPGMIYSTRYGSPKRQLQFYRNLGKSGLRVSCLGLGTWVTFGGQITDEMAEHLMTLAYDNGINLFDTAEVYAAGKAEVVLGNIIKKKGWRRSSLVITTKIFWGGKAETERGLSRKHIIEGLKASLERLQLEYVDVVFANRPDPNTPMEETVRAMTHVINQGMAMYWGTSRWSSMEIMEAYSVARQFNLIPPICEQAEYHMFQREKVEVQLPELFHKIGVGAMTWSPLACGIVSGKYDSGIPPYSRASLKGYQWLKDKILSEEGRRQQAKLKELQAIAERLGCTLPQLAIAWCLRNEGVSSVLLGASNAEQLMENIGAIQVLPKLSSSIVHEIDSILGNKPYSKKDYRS

The inhibition is the drop in the measured response relative to a control, in per cent. As to `Cc1ccc2c(c1)N(CC(=O)Nc1ccc3c(c1)OCCO3)C(=O)CO2`, the cell count in experiment [1] amounted to 362. Further, the inhibition in experiment [1] was -4.9% (inactive); in experiment [3] it was -6.2% (inactive); in experiment [7], 38.1% (inactive); in experiment [8], 99.4% (active). Also, in experiment [2], the inhibition of aggregation is -2.2% (inactive). For the same compound, the nuclei count stood at 84.3% in experiment [2] and 104% in experiment [3]. The fluorescence slope in experiment [4] was -0.293 (inactive). Besides, the NADPH fluorescence slope in experiment [5] is -5e-05 (inactive). For the same compound, the slope in experiment [6] is 0.0057 (inactive).
Regarding `CCOC(=O)C(NC(=O)c1ccccc1)(Nc1cc(C)on1)C(F)(F)F` (stereo not drawn), the cell count in experiment [1] amounted to 379. Moreover, the inhibition was 2.6% (inactive) in experiment [1], 0.6% (inactive) in experiment [3], 14.5% (inactive) in experiment [7] and 24.7% (inactive) in experiment [8]. Moreover, the inhibition of aggregation in experiment [2] was -4.6% (inactive). The nuclei count in experiment [2] amounted to 101%; in experiment [3], 88.4%. Besides, the fluorescence slope in experiment [4] is -0.494 (inactive). For the same compound, the NADPH fluorescence slope in experiment [5] is -1.9e-05 (inactive). In addition, the slope in experiment [6] was 0.00554 (inactive).
For `COc1ccccc1CNC(=O)CCNC(=O)Cn1ccc2ccccc2c1=O`, in experiment [1], the cell count was 749. For the same compound, the inhibition is -23.7% (inactive) in experiment [1], -16.3% (inactive) in experiment [3], 7.16% (inactive) in experiment [7] and 6.29% (inactive) in experiment [8]. Further, the inhibition of aggregation in experiment [2] is 8.2% (inactive). Moreover, the results for the nuclei count in experiment [2] and in experiment [3] were 107% and 116%, respectively. Moreover, the fluorescence slope in experiment [4] was 0.0111 (inactive). Also, the NADPH fluorescence slope in experiment [5] was -1.6e-05 (inactive). Also, the slope in experiment [6] was 0.00394 (inactive).
For `CCOc1ccccc1NC(=O)CSc1nnc(Cc2cccn2C)n1-c1ccc(F)cc1`, the cell count in experiment [1] was determined as 529. Further, the inhibition in experiment [1] was -2.9% (inactive); in experiment [3], -55.6% (inactive); in experiment [7] it was 12.1% (inactive); in experiment [8] it was 31.3% (inactive). Also, in experiment [2], the inhibition of aggregation is -9.7% (inactive). Moreover, the nuclei count in experiment [2] was 93.1%; in experiment [3], 109%. Moreover, the fluorescence slope in experiment [4] was -0.577 (inactive). For the same compound, the NADPH fluorescence slope in experiment [5] was -3.6e-05 (inactive). The slope in experiment [6] is 0.00579 (inactive).
On to `Cc1cc(=O)oc2cc(OCC#N)ccc12`, for which the cell count in experiment [1] was 823. Also, the inhibition in experiment [1] is -2.9% (inactive); in experiment [3] it was -66.4% (inactive); in experiment [7], 8.92% (inactive); in experiment [8], 27.1% (inactive). For the same compound, in experiment [2], the inhibition of aggregation is -19.8% (inactive). In addition, the nuclei count in experiment [2] worked out at 95.4%; in experiment [3], 128%. Further, the fluorescence slope in experiment [4] was -0.521 (inactive). The NADPH fluorescence slope in experiment [5] was -3.5e-05 (inactive). Moreover, the slope in experiment [6] is 0.0067 (inactive).
Consider `Cc1ccc(N2CCN(C(=O)c3ccccc3)CC2)c(C)c1`, for which the cell count in experiment [1] was determined as 484. Further, the inhibition in experiment [1] is -0.5% (inactive); in experiment [3] it was -70.1% (inactive); in experiment [7], 12% (inactive); in experiment [8] it was 0.924% (inactive). For the same compound, the inhibition of aggregation in experiment [2] is 1.9% (inactive). For the same compound, the nuclei count in experiment [2] amounted to 100%; in experiment [3] it was 106%. The fluorescence slope in experiment [4] is -0.413 (inactive). Further, the NADPH fluorescence slope in experiment [5] is -6.4e-05 (inactive). Also, in experiment [6], the slope was 0.00418 (inactive).
`COc1ccc(OC)c(C2C(C(=O)Nc3cccnc3)=C(C)NC3=C2C(=O)CCC3)c1` (stereo not drawn): the cell count in experiment [1] stood at 353. Also, the inhibition is -7% (inactive) in experiment [1], -64% (inactive) in experiment [3], 3.04% (inactive) in experiment [7] and 25% (inactive) in experiment [8]. Further, the inhibition of aggregation in experiment [2] is 2.3% (inactive). The nuclei count was found to be 103% in experiment [2] and 131% in experiment [3]. In addition, the fluorescence slope in experiment [4] is -0.379 (inactive). Besides, the NADPH fluorescence slope in experiment [5] was 2.2e-05 (inactive). Also, the slope in experiment [6] is 0.00554 (inactive).
Consider `CCOC(=O)c1cc2sc(C)cc2n1CC(=O)Nc1cccc(C)c1C`, for which the cell count in experiment [1] amounted to 556. The inhibition in experiment [1] was 7.5% (inactive); in experiment [3], -44.9% (inactive); in experiment [7], -2.4% (inactive); in experiment [8] it was 12.7% (inactive). The inhibition of aggregation in experiment [2] was 23.7% (inactive). The nuclei count in experiment [2] was found to be 109%; in experiment [3], 116%. Moreover, the fluorescence slope in experiment [4] is -0.342 (inactive). Also, in experiment [5], the NADPH fluorescence slope is -3.2e-05 (inactive). Besides, the slope in experiment [6] is 0.00758 (inactive).
